Shown are actives, neighbours in structure and some others; about 4.1% of the full set was active somewhere.
DAX1 inh-1 – DAX1 (NR0B1) inhibitors on StAR promoter, primary screen, cell-based, luminescence, SF-1 (NR5A1), full-length DAX-1 | HEK293T StAR-luciferase reporter, SF-1/DAX-1 repression relief | inhibition, % at 6.8 µM | hit rate 1.1% among 370,000;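 active means inhibition above the mean over all tested compounds plus 3 SD, cut at about 3.6% in these data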;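 further: 0% = DAX-1 cells with DMSO and 100% = cells lacking DAX-1 with DMSO; higher inhibition means more luminescence from relief of DAX-1 repression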
DAX1 inh-2 – DAX1 (NR0B1) inhibitors, primary screen, cell-based, HEK293, Gal4-DAX1, luciferase luminescence | Nuclear receptor subfamily 0 group B member 1 (Homo sapiens), P51843 | HEK293 Gal4-DAX1 luciferase reporter | inhibition, % at 6.75 µM | hit rate 0.99% among 340,000 | AID 504766, 2011;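 active means inhibition above the mean over all tested compounds plus 3 SD, cut at about 4.2% in these data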;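 further: 0% = DAX1-transfected cells with DMSO and 100% = empty-vector control cells with DMSO; inhibition shows as a rise in luminescence from relieved DAX1 repression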
Target sequence (P51843 207-470 limits assumed): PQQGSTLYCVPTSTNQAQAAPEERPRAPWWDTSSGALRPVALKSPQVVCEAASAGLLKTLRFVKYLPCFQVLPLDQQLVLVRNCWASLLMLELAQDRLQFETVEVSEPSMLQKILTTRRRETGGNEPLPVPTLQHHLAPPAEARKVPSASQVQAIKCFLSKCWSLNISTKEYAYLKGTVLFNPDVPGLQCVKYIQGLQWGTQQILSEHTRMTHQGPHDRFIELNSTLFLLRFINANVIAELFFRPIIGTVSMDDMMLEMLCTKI
ssDAF-12 act – S. stercoralis DAF-12 nuclear receptor activators, primary screen, cell-based, luminescence, HEK293, GRIP1 co-expression, lit1-tk-luc. HEK293 ssDAF-12/GRIP1 lit1-tk-luc reporter; % of 3 µM dafachronic acid response. activation, % at 6.8 µM. hit rate 1% among 370,000. AID 652126, 2013. Nuclear hormone receptor DAF-12 (Strongyloides stercoralis);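 active means activation above the mean over all tested compounds plus 3 SD, cut at about 0.9% in these data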;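 further: 0% = DMSO-only wells and 100% = 3 µM delta7-dafachronic acid wells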
hgDAF12 agonist – H. glycines DAF-12 receptor agonists, primary screen, cell-based, luminescence, HEK293, GAL4 fusion, UAS-luciferase. hit rate 1.8% among 370,000. Nuclear hormone receptor DAF-12 (Heterodera glycines), GAL4 fusion. activation, % at 6.8 µM. AID 687014, 2013. HEK293 GAL4-hgDAF12 UAS-luciferase reporter, agonist luminescence; normalized to butyrate control;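 active means activation above a cutoff set at the mean of all screened compounds plus 3 SD, cut at about 10% in these data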;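 further: 0% = DMSO wells and 100% = sodium butyrate wells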
hcDAF-12 act – H. contortus DAF-12 nuclear receptor activators, primary screen, cell-based, luminescence, HEK293, lit1-tk-luc reporter | hit rate 1.4% among 370,000 | activation, % at 6.8 µM | HEK293 hcDAF-12 lit1-tk-luc reporter; 0% DMSO, 100% Δ7-dafachronic acid;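 active means activation above the mean of all tested compounds plus 3 SD, cut at about 5.5% in these data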;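 further: 100% = response to 3 µM Δ7-dafachronic acid high control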
An asterisk follows results filed as active; . = not tested or not shown.

SMILES | DAX1 inh-1 | DAX1 inh-2 | ssDAF-12 act | hgDAF12 agonist | hcDAF-12 act
Cn1nccc1-c1ccc(C(=O)NCc2ccco2)c2occc12 | 2.6 | . | -0.2 | 13.0* | 0.8
Cn1c(C(=O)NCc2ccc3c(c2)OCO3)cc2sccc21 | -0.9 | 0.4 | -1.2 | 0.8 | 6.2*
Cn1c(CN2CCN(c3cccc(Cl)c3)CC2)nc2ccccc21 | -1.0 | -0.6 | -0.6 | 0.1 | 5.8*
CN(CCO)c1ccc2c(c1)Oc1ccccc1CN(Cc1cn(Cc3ccc(F)cc3)nn1)S2(=O)=O | -1.1 | . | 0.1 | -0.1 | -1.8
Cc1ccc(-c2cccc(=O)o2)cc1 | -0.8 | . | -0.8 | 3.0 | -0.9
COC(=O)CCCCCCCC(=O)Nc1nnc(C(F)(F)F)s1 | 0.0 | 6.1* | -1.1 | -1.9 | -1.0
COc1ccc(NC(=O)Nc2ccc3c(c2)C(=O)N([C@H](C)CO)C[C@H](C)[C@@H](CN(C)S(=O)(=O)c2ccc(OC)cc2)O3)cc1 | 0.0 | 6.4* | -0.8 | -0.6 | -0.8
CCOc1ccc(-c2ccc(SCC(=O)Nc3nnc(CC)s3)nn2)cc1 | 3.7* | 2.9 | 0.2 | 13.0* | 1.9
Cc1cc(OCC(=O)N2CCCCCC2)ccc1[N+](=O)[O-] | 2.0 | 2.0 | 0.7 | 12.3* | 0.2
Cc1cc(/C=C2\C(=O)NN(c3ccccc3)C2=O)c(C)n1-c1ccccc1O | 0.2 | 5.4* | -1.4 | -3.6 | -1.5
O=S(=O)(NCc1csc(-c2cccnc2)n1)c1cccs1 | 1.1 | 0.3 | 0.9* | 2.7 | -0.2
O=C(Nc1cccnc1)c1cc(-c2ccccc2)on1 | -0.1 | 0.0 | -0.6 | -1.2 | -1.0
COc1cccc(NC(=O)c2ncc(Cl)c(Cl)c2Cl)c1 | 0.3 | 0.3 | -1.9 | 11.3* | 3.3
COC(=O)[C@]12C[C@H](CC(=O)NCc3ccc(OC)c(OC)c3)C(=O)N(Cc3ccccc3)C1=C[C@H](C1CCCC1)O[C@@H]2C | -0.1 | . | -0.5 | 0.1 | -1.0
COc1ccc(CNC2CCC23CCC(C)CC3)cc1OC (stereo not given) | . | . | -1.2 | -0.7 | -0.9
O=S1(=O)c2ccc(N3CC[C@H](O)C3)cc2O[C@@H]2CCN1C2 | 0.8 | . | -0.9 | -2.6 | -0.5
CC(=O)Nc1ccc(OCCC[n+]2ccccc2)cc1 | -0.5 | 2.2 | -1.1 | 1.6 | 1.1
O=S1(=O)N[C@@H](Cc2ccccc2)COc2cccc(N3CCC[C@H]3CO)c21 | 4.1* | . | -1.2 | 0.9 | 0.6
O=S1(=O)N[C@@H](Cc2ccccc2)COc2cc(N3CCOCC3)ccc21 | -0.7 | . | -0.6 | 0.8 | -1.4
CCCCC[C@@H](C)N1C[C@@H](COCc2ccccc2)Oc2cc(N3CC[C@H](N(C)C)C3)ccc2S1(=O)=O | 4.1* | . | -1.1 | 0.7 | 0.1
COc1cccc(-n2nnc3c(=O)n(CC(=O)N4CCC(C)CC4)cnc32)c1 | -1.0 | 0.7 | -1.2 | 0.4 | -1.6
Cc1nc2cc(NC(=O)Nc3cccc([N+](=O)[O-])c3)ccc2n1C | 2.5 | 3.8 | -0.7 | 11.2* | 2.2
CC(C)(C)Cc1c(-c2cccc(Cl)c2)nc2ccc(Br)cn12 | 1.4 | . | 2.1* | -1.1 | -0.6
O=C(Nc1ccc(CN2CCCCC2)cc1)Nc1ccccc1Cl | 0.6 | 3.0 | -0.8 | 7.2 | 1.0
CCCNC(=O)c1cc(-c2ccc3c(c2)OCO3)on1 | 3.2 | 0.3 | 0.3 | 10.9* | 2.4
O=C(COCc1ccccc1)NC1CCCCN(Cc2cccc(Cl)c2)C1=O (stereo not given) | 1.0 | . | -0.6 | -0.6 | -1.1
CCc1ccc(/C=C2\SC(=S)N(CCCC(=O)Nc3ccc(C(=O)O)cc3)C2=O)cc1 | -1.0 | 0.0 | -0.9 | -0.8 | 6.0*
COc1ccc2c(c1)CCc1c(C(=O)NCC(C)C)noc1-2 | 2.5 | 5.6* | -0.3 | 13.2* | 4.4
COc1ccc(OC)c2c1sc(=NC(=O)c1ccco1)n2C | 0.5 | 0.6 | -1.1 | 2.8 | 4.4
N#CCCn1nnc2ccccc21 | 0.1 | 0.4 | -0.7 | 2.3 | -1.5

Screens: PubChem BioAssay, The Scripps Research Institute Molecular Screening Center
